Bioassay records from PubChem BioAssay.
Beta cell apopt: inhibitors of cytokine-induced beta cell apoptosis, primary screen, luminescence | protection from apoptosis, % (no concentration beside the values) | INS-1E cytokine-induced death, ATP luminescence, 48 h; percent of positive-control rescue, neutral wells zero | 300,000 compounds, 0.8% hits;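 active means Every replicate reaches about 75%, or at least half do and their mean reaches it too, limit read from the data; inconclusive means At least half of replicates reach the limit but their mean does not; inactive means Under half of replicates reach the limit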;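 further: 0% = cytokine-treated negative control wells and 100% = positive control rescue; higher means more ATP so stronger rescue from cytokine killing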
Mdm2-MdmX inh: inhibitors of human Mdm2-MdmX association, primary screen, cell-based, luminescence, split luciferase, SaOS-2, uHTS; Protein Mdm4 (Homo sapiens) + E3 ubiquitin-protein ligase Mdm2 (Homo sapiens), …; SaOS-2 split-luciferase Mdm2/MdmX complementation; inhibition, % at 8 µM; 330,000 compounds, 3% hits; AID 485346, 2010;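 active means inhibition of at least 50% at 8 µM in the primary screen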
Target sequence (O15151 whole entry, looked up): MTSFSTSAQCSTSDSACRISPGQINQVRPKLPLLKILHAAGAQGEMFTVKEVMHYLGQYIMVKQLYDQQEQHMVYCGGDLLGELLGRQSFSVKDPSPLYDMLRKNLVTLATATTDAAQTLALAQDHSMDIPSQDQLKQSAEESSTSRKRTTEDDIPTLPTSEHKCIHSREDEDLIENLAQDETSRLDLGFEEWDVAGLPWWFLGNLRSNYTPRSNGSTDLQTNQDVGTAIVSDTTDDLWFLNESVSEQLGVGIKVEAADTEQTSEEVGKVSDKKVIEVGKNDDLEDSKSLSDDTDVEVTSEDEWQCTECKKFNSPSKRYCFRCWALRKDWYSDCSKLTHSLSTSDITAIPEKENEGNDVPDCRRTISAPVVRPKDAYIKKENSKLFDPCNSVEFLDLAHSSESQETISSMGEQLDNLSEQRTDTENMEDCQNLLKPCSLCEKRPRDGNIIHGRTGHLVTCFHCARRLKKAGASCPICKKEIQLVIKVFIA
Target sequence (Q00987 whole entry, looked up): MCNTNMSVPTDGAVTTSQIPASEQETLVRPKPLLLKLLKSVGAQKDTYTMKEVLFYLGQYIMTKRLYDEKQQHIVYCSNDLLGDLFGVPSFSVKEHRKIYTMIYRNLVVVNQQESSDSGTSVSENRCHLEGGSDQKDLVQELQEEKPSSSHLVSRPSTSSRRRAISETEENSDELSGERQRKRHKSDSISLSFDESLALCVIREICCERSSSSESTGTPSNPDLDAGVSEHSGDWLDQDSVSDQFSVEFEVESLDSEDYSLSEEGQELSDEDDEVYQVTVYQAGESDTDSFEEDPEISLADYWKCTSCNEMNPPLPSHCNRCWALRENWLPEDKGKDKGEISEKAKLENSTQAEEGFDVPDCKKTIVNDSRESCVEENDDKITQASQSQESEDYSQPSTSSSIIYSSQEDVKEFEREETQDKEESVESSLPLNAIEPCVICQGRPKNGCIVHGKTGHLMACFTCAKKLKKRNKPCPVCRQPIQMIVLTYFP
Jurkat NFkB inh: inhibitors of induced NF-kB luciferase reporter, primary screen, TCR NF-kB activation inhibitor project, cell-based, luminescence, uHTS; inhibition, % at 4 µM; Jurkat, PMA/ionomycin-induced NF-kB luciferase reporter; 330,000 compounds, 0.53% hits; in the data active means inhibition above about 50%
Gli-Sufu block: Gli-Sufu pathway antagonists, primary screen, luciferase luminescence, Sufu-KO-LIGHT cells, uHTS; Sufu-KO-LIGHT fibroblasts, Gli luciferase reporter luminescence; inhibition, % at 5 µM; 340,000 compounds, 0.74% hits;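 active means inhibition above about 55%, limit read from the data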;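 further: 0% = DMSO-treated cells and 100% = wells with medium but no cells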
CSC inhib: cancer stem cell viability inhibitors, primary screen, luminescence; inhibition, % at 7.5 µM; cancer stem cell-like cells viability; 300,000 compounds, 1.1% hits; in the data active means inhibition above about 75%; inconclusive means no clear call, values can overlap the other calls; tested in HMLE shEcad cells
697 NFkB inh: inhibitors of PMA/ionomycin-induced NF-kB reporter, 697 cells, primary screen, B-cell NF-kB inhibitor project, cell-based, luminescence, uHTS. AID 435022, 2010. inhibition, % at 4 µM. 330,000 compounds, 0.33% hits. 697 B-cell NF-kB luciferase reporter, 16 h; in the data active means inhibition above about 35%
Mdm2 MdmX conf: Mdm2-MdmX complex disruptors, retested hits, confirmation, luminescence, single concentration. AID 489028, 2010. Mdm2-MdmX binding, luminescent assay. shares compounds with Mdm2-MdmX inh. 10,000 compounds, 55% hits. inhibition, % at 8 µM; in the data active means inhibition above about 40%
Full FLuc ctr: full-length luciferase signal inhibition, confirmation, counter-screen for Mdm2/MdmX interaction inhibitor project, cell-based, single concentration, SaOS-2 | inhibition, % at 8 µM | AID 504607, 2011 | shares compounds with Mdm2-MdmX inh | SaOS-2 full-length luciferase counterscreen, luminescence | 6,200 compounds, 77% hits;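 active means mean inhibition at 8 µM reaching about 37%, which flags the compound as non-specific, limit read from the data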;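 further: p53-null SaOS-2 cells with luciferase driven by a doxycycline-inducible promoter; compound on cells about two nights before reading with doxycycline added after day one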
The depositor's hits bear a star; ? = inconclusive; . = not tested or not shown. Compounds with a hit are over-represented: about 4.5% of the library has one in this group of screens.

SMILES	Beta cell apopt	Mdm2-MdmX inh	Jurkat NFkB inh	Gli-Sufu block	CSC inhib	697 NFkB inh	Mdm2 MdmX conf	Full FLuc ctr
CC(C)(C)c1ccc(N2C(=N)SCC2=O)cc1	-12.8	26.1	10.3	5.4	4.0	-10.7	.	.
COc1cc(NC(=O)CCCN2C(=O)NC(C)(C)C2=O)cc(OC)c1	1.4	-2.4	-4.3	-0.5	.	-4.6	.	.
COC(=O)c1cc2sccc2n1Cc1nc(-c2ccc(OC)cc2)oc1C	-0.1	68.2*	-18.5	3.5	-1.8	-13.7	28.4	.
CCN1CCN(c2cc(C)c3cc(NC(=S)N4CCN(c5ccccc5)CC4)ccc3n2)CC1	26.9	100.3*	-15.2	1.6	41.5	-20.4	44.1*	52.4*
CC(NC(=O)C1CCN(S(=O)(=O)c2cc([N+](=O)[O-])ccc2Cl)CC1)c1ccccc1 (stereo not drawn)	-0.4	12.0	-17.2	14.7	.	4.6	.	.
OCCN1CCN(c2nc(-c3ccccc3)nc3c2oc2ccccc23)CC1	17.2	53.9*	-10.9	-3.1	4.7	-6.1	37.5	53.7*
CCn1cc([N+](=O)[O-])c(C(=O)N2N=C(c3ccc(Cl)c(Cl)c3)CC2c2ccccc2O)n1 (stereo not drawn)	1.6	71.3*	-1.9	1.2	-1.8	-11.3	41.9*	70.7*
CC(=O)Nc1nc(C)c(-c2csc(Nc3cccc(C(C)=O)c3)n2)s1	-0.3	82.0*	7.9	0.2	-7.4	12.2	45.6*	41.1*
COc1ccc(CC(=O)NCC2CCCN(Cc3cccc(SC)c3)C2)cc1 (stereo not drawn)	-4.3	6.9	-7.1	-7.9	-1.7	-14.6	.	.
CCN1C(=O)c2ccccc2Sc2ccc(C(=O)NCCCN3CCCCC3)cc21	0.6	50.7*	-16.2	41.8	4.5	-2.6	9.9	.
O=C(N/N=C/c1cccc(Cl)c1)c1c(O)c2c([nH]c1=O)CCCC2	6.0	68.8*	-48.8	2.7	30.1	-47.4	-19.1	.
CC(C)c1ccc(NC2CCCN(C(=O)c3n[nH]c4c3CCC4)C2)cc1 (stereo not drawn)	1.6	21.8	28.0	2.5	-5.8	-38.5	.	.
O=C(NCc1cccnc1)/C(=C/c1ccc(-c2ccc(Cl)cc2)o1)S(=O)(=O)c1ccccc1	103.7*	81.7*	31.2	4.6	109.5*	26.4	100.2*	51.7*
COc1ccc(CCNC(=O)C2CC(O)CN2S(=O)(=O)c2ccc(Cl)cc2)cc1OC (stereo not drawn)	-1.6	23.9	2.8	27.6	-12.8	2.5	.	.
CCC(c1c(C)n(C)n(-c2ccccc2)c1=O)c1c(C)n(C)n(-c2ccccc2)c1=O	1.7	9.1	7.6	0.7	-6.7	18.1	.	.
Cc1cccc2cc(C#N)c(SCc3nnc(-c4ccccc4[N+](=O)[O-])o3)nc12	-0.5	58.8*	-9.3	-3.6	0.8	-33.0	16.6	.
CCC(NC(=O)OCc1ccccc1)C(=O)Oc1ccc2ccc(=O)oc2c1 (stereo not drawn)	-3.3	-9.9	15.7	-15.6	-8.8	8.9	.	.
Cc1cc(/C=C2\SC(=S)N(C)C2=O)c(C)n1-c1ccccc1O	11.5	85.6*	-29.2	1.7	97.9*	-145.4	89.5*	108.2*
CC(CCc1ccccc1)NCc1cccc2ccccc12 (stereo not drawn)	6.8	-26.2	-3.3	17.4	3.4	-2.2	.	.
O=C(N/N=C/c1c(-c2ccccc2)[nH]c2ccccc12)c1cccnc1	0.1	52.2*	-13.3	-32.8	4.0	1.1	53.0*	68.5*
